From PubChem BioAssay (EPA / NIEHS)
Where “and” joins values, the source holds several entries; their conditions need not be identical. Identical values can stand only once. Results filed as inconclusive are left out. A structure can be active in one record and inactive in another. Calls of active or inactive are those of the source. Rule for the calls, unless noted: active = hit-call score of the fitted dose curve at least 0.9, where 1 is the maximum; inactive = score below 0.9.

Key:
[1] = BSK_4H_Eotaxin3: BioMAP Diversity Plus: 4H Assay for Eotaxin 3 Biomarker Activity (AID 2283000); settings: primary human endothelial cells (HUVEC); actives raise or lower the signal
Procedure, shortened: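 Eotaxin-3 (CCL26) levels were measured by ELISA in HUVEC primary cultures 24 h post-dosing. Gain or loss of signal was fitted in both directions, with DMSO serving as baseline and negative control.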

[2] = target: human Peroxisome Proliferator-activated Receptor delta (PPARd), PPARD (gene 5467) (UniProt Q03181); assay: ATG_PPARd_TRANS: Attagene TRANS-FACTORIAL HepG2 Assay for human Peroxisome Proliferator-activated Receptor delta (PPARd) (AID 2283002; active = hit-call score of the fitted dose curve at least 0.9, where 1 is the maximum)
human Peroxisome Proliferator-activated Receptor delta (PPARd), PPARD (gene 5467), sequence (Q03181 whole entry, looked up, the tested form may be a part): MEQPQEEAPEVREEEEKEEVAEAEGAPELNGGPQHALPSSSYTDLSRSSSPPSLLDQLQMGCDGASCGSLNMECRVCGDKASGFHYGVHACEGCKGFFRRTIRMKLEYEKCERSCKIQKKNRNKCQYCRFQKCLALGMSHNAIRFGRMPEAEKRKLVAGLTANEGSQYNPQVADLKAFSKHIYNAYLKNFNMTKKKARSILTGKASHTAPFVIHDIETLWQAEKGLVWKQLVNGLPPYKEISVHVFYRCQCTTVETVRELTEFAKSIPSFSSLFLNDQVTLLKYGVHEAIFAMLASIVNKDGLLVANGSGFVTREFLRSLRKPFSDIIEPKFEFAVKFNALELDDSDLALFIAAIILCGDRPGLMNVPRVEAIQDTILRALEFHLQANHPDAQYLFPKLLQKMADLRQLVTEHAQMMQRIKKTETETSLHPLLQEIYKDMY
Procedure, shortened: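 Read-out is induced reporter mRNA, quantified by RT-PCR with fluorescent labelling and capillary electrophoresis after 24 h dosing. Cells are HepG2 transiently carrying multiple GAL4-UAS reporter units driven by exogenous NR-GAL4 chimeras; DMSO serves as baseline.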

[3] = read-out: Intercellular Adhesion Molecule 1 (ICAM1), ICAM1 (gene 3383); assay: BSK_3C_ICAM1: BioMAP Diversity Plus: 3C Assay for Intercellular Adhesion Molecule 1 (ICAM1) Biomarker Activity (AID 2283003); settings: primary human endothelial cells (HUVEC); actives raise or lower the signal
Procedure, shortened: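 Human vascular endothelial primary cells, 3C conditions, 24 h treatment. ICAM-1 by ELISA.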

[4] = target: human Retinoic Acid Receptor beta (RARb), RARB (gene 5915) (UniProt P10826); assay: ATG_RARb_TRANS: Attagene TRANS-FACTORIAL HepG2 Assay for human Retinoic Acid Receptor beta (AID 2283004; active = hit-call score of the fitted dose curve at least 0.9, where 1 is the maximum)
human Retinoic Acid Receptor beta (RARb), RARB (gene 5915), sequence (P10826 whole entry, looked up, the tested form may be a part): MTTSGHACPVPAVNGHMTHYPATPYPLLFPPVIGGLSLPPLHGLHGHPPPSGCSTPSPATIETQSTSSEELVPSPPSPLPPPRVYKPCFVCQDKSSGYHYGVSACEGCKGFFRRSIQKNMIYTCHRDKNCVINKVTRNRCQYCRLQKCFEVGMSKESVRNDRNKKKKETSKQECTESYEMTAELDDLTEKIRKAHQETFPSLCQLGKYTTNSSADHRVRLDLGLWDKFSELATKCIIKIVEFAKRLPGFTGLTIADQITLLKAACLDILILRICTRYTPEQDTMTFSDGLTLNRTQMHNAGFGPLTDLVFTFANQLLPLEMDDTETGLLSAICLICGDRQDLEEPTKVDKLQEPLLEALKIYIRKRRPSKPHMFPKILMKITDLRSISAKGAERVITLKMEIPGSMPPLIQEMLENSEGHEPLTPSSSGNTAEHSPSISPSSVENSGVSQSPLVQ
Procedure, shortened: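 HepG2 cells were transiently transfected with GAL4-UAS reporter units that report activity of exogenous chimeric NR-Gal4 proteins, then exposed to compound for 24 h. Reporter mRNA was quantified by RT-PCR with capillary electrophoresis fluorescence, as gain of signal over DMSO.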

[5] = BSK_3C_Proliferation: Cell Proliferation Assessment in the BioMAP Diversity Plus: 3C Assay (AID 2283006); settings: primary human endothelial cells (HUVEC);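 for AC50: potency may reflect either rise or fall in cell number versus DMSO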
Procedure, shortened: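 Proliferation of human vascular endothelial primary cells after 48 h dosing, quantified as SRB-stained protein at 560 nm relative to DMSO.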

[6] = target: Peroxisome proliferator-activated receptor gamma (Homo sapiens) (UniProt P37231); assay: ATG_PPARg_TRANS: Attagene TRANS-FACTORIAL HepG2 Assay for human Peroxisome Proliferator-activated Receptor-gamma (PPARg) (AID 2283007; active = hit-call score of the fitted dose curve at least 0.9, where 1 is the maximum)
Peroxisome proliferator-activated receptor gamma (Homo sapiens), sequence (P37231 whole entry, looked up): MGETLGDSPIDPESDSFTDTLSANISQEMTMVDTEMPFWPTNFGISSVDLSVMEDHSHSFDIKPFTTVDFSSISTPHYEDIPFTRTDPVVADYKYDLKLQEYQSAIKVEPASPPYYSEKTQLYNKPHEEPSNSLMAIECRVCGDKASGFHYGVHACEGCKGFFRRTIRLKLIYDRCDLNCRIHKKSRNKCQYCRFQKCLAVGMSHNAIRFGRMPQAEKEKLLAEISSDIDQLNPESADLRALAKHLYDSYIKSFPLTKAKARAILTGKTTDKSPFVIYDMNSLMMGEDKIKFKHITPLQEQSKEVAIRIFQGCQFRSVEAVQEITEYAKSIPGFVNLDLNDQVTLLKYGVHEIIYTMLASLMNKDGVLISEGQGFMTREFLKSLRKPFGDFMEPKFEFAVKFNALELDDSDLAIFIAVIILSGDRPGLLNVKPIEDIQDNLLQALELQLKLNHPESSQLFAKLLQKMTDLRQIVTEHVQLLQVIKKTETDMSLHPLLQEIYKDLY
Procedure, shortened: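 Multiplexed reporter transcription units in HepG2, 24 h dosing, reporter transcripts quantified by fluorescent RT-PCR and capillary electrophoresis. Increase over DMSO scored.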

[7] = target: Nuclear receptor subfamily 1 group I member 2 (Homo sapiens) (UniProt O75469); assay: ATG_PXR_TRANS: Attagene TRANS-FACTORIAL HepG2 Assay for human Pregnane X Receptor (PXR) (AID 2283008; active = hit-call score of the fitted dose curve at least 0.9, where 1 is the maximum)
Nuclear receptor subfamily 1 group I member 2 (Homo sapiens), sequence (O75469 whole entry, looked up, the tested form may be a part): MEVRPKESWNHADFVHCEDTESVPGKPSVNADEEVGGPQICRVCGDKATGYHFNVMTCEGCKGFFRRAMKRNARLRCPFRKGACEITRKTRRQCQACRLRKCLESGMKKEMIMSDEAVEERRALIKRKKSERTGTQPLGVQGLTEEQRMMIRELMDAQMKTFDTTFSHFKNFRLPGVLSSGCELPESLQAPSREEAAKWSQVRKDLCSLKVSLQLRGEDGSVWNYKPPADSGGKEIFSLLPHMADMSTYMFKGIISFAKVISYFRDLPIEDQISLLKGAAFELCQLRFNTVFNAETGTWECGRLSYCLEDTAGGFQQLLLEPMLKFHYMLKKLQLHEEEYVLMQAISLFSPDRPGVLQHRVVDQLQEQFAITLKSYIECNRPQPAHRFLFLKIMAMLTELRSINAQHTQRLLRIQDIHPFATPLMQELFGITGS
Procedure, shortened: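 Fluorescence intensity of FAM-labelled, HpaI-digested reporter amplicons, separated by capillary electrophoresis, quantifies induction. HepG2 cells with PXR-Gal4 trans-reporter system were exposed 24 h; DMSO defines baseline.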

[8] = target: human RAR-related Orphan Receptor beta (RORb), RORB (gene 6096) (UniProt Q92753); assay: ATG_RORb_TRANS: Attagene TRANS-FACTORIAL HepG2 Assay for human RAR-related Orphan Receptor beta (RORb) (AID 2283010; active = hit-call score of the fitted dose curve at least 0.9, where 1 is the maximum)
Procedure, shortened: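 In this TRANS-format test, human HepG2 cells express chimeric NR-Gal4 fusion proteins driving GAL4-UAS reporters. After 24 h dosing, reporter transcripts are measured by fluorescent RT-PCR/capillary electrophoresis, with DMSO as negative control.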

[9] = target: human Thyroid Receptor alpha (THRa1), THRA (gene 7067) (UniProt P10827); assay: ATG_THRa1_TRANS: Attagene TRANS-FACTORIAL HepG2 Assay for human Thyroid Receptor alpha (THRa1) (AID 2283014; active = hit-call score of the fitted dose curve at least 0.9, where 1 is the maximum)
human Thyroid Receptor alpha (THRa1), THRA (gene 7067), sequence (P10827 whole entry, looked up, the tested form may be a part): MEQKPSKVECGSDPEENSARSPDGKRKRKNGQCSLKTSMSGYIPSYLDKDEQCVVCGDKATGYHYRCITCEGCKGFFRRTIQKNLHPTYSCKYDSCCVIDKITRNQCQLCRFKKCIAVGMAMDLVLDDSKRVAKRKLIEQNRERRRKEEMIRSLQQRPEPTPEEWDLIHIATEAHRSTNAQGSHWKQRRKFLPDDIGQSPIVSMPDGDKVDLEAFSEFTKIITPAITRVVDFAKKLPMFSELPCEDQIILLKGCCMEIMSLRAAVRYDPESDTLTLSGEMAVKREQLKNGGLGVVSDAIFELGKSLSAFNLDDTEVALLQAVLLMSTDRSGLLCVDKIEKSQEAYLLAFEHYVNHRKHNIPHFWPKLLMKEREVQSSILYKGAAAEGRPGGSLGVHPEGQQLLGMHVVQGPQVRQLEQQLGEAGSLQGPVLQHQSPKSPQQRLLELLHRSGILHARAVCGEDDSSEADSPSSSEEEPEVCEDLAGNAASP
Procedure, shortened: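 HepG2 cells transiently transfected with chimeric NR-Gal4 and GAL4-UAS reporter units, dosed 24 h. Reporter mRNA quantified by RT-PCR, fluorescent labeling, HpaI digestion and capillary electrophoresis; gain-of-signal fit versus DMSO.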

[10] = read-out: E-selectin (Homo sapiens) (UniProt P16581); assay: BSK_3C_Eselectin: BioMAP Diversity Plus: 3C Assay for Eselectin Biomarker Activity (AID 2283015); settings: primary human endothelial cells (HUVEC); actives raise or lower the signal
Procedure, shortened: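 Primary human umbilical vein endothelial cells (3C system), read 24 h after compound addition; E-selectin measured by ELISA. Bidirectional curve fitting against DMSO baseline; cytotoxicity by parallel SRB total-protein staining.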

[11] = read-out: Interleukin-1 alpha (IL1a), IL1A (gene 3552); assay: BSK_BE3C_IL1a: BioMAP Diversity Plus: BE3C Assay for Interleukin-1 alpha (IL1a) Biomarker Activity (AID 2283016); settings: primary human bronchial epithelial cells; actives raise or lower the signal
Procedure, shortened: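 Cultures of primary human bronchial epithelial cells receive test chemical. After 24 h, IL-1a is quantified by ELISA, while parallel wells are fixed in TCA and SRB-stained for total protein. Changes in either direction are fitted relative to DMSO.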

[12] = read-out: Monocyte Chemoattractant Protein-1 (MCP1), CCL2 (gene 6347); assay: BSK_4H_MCP1: BioMAP Diversity Plus: 4H Assay for Monocyte Chemoattractant Protein-1 (MCP1) Biomarker Activity (AID 2283018); settings: primary human endothelial cells (HUVEC); actives raise or lower the signal
Procedure, shortened: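 Readout: MCP-1 ELISA on compound-treated HUVEC, sampled 24 h post-dosing. Baseline and negative control DMSO; bidirectional fit. Overt toxicity checked alongside by sulforhodamine B protein staining at time of biomarker measurement.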

[13] = read-out: Human Leukocyte Antigen - DR isotype (HLADR), HLA-DRA (gene 3122); assay: BSK_3C_HLADR: BioMAP Diversity Plus: 3C Assay for Human Leukocyte Antigen - DR isotype (HLADR) Biomarker Activity (AID 2283019); settings: primary human endothelial cells (HUVEC); actives raise or lower the signal
Procedure, shortened: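 HUVEC monoculture, HLA-DR measured by ELISA 24 h after chemical dosing. Fitted bidirectionally against DMSO baseline; parallel SRB staining assessed cytotoxicity, with 3C proliferation read by SRB at 48 h.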

[14] = target: Retinoic acid receptor alpha (Homo sapiens) (UniProt P10276); assay: ATG_RARa_TRANS: Attagene TRANS-FACTORIAL HepG2 Assay for human Retinoic Acid Receptor alpha (RARa) (AID 2283005; active = hit-call score of the fitted dose curve at least 0.9, where 1 is the maximum)
Retinoic acid receptor alpha (Homo sapiens), sequence (P10276 whole entry, looked up, the tested form may be a part): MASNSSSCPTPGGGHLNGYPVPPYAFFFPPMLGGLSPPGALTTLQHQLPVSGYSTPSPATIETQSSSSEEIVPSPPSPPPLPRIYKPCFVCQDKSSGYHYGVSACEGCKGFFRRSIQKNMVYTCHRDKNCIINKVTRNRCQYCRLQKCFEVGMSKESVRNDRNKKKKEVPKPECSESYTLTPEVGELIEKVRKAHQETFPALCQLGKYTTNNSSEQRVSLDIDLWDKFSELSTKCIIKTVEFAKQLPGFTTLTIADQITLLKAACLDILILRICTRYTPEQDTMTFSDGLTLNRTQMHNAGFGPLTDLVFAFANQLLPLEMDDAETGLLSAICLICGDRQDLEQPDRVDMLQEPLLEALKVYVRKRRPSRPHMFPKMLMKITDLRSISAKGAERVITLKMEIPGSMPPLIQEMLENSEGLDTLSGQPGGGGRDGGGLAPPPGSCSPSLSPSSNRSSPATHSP
Procedure, shortened: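 Reporter transcripts, measured by RT-PCR with fluorescent labeling and capillary electrophoresis after 24 h dosing, reflect activity of an exogenous human RARa–GAL4 fusion in transiently transfected HepG2. Fitted for increase relative to DMSO.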

[15] = read-out: Monocyte Chemoattractant Protein-1 (MCP1), CCL2 (gene 6347); assay: BSK_3C_MCP1: BioMAP Diversity Plus: 3C Assay for Monocyte Chemoattractant Protein-1 (MCP1) Biomarker Activity (AID 2283017); settings: primary human endothelial cells (HUVEC); actives raise or lower the signal
Procedure, shortened: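 Human umbilical vein endothelial cells (3C system) exposed to chemicals for 24 h; MCP-1 quantified by ELISA against the DMSO baseline with bidirectional fitting, and parallel SRB staining used to assess cytotoxicity.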

[16] = target: human Peroxisome Proliferator-activated Receptor alpha (PPARa), PPARA (gene 5465) (UniProt Q07869); assay: ATG_PPARa_TRANS: Attagene TRANS-FACTORIAL HepG2 Assay for human Peroxisome Proliferator-activated Receptor alpha (PPARa) (AID 2283001; active = hit-call score of the fitted dose curve at least 0.9, where 1 is the maximum;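 for AC50: potency for gain of reporter signal over DMSO so agonist or activator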)
human Peroxisome Proliferator-activated Receptor alpha (PPARa), PPARA (gene 5465), sequence (Q07869 whole entry, looked up, the tested form may be a part): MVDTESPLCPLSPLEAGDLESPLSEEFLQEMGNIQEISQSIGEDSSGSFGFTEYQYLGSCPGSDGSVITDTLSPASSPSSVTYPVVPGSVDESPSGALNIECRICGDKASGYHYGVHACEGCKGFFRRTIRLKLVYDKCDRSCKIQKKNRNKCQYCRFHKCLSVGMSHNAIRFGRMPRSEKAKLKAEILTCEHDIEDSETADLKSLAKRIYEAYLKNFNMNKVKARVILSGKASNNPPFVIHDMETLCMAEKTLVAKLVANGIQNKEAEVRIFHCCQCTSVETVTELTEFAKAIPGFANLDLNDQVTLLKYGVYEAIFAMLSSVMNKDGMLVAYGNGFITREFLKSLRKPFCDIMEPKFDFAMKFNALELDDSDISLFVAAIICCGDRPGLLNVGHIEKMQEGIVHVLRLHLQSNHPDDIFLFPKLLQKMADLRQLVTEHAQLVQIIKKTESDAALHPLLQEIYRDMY
Procedure, shortened: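 Reporter transcripts from GAL4-UAS units in transfected HepG2 were quantified 24 h after dosing. Detection used reverse transcription, PCR, fluorescent primer extension and capillary electrophoresis, with DMSO as baseline.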

[17] = target: human Retinoic Acid Receptor gamma (RARg), RARG (gene 5916) (UniProt P13631); assay: ATG_RARg_TRANS: Attagene TRANS-FACTORIAL HepG2 Assay for human Retinoic Acid Receptor gamma (RARg) (AID 2283009; active = hit-call score of the fitted dose curve at least 0.9, where 1 is the maximum)
Procedure, shortened: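 HepG2, RARg-GAL4 TRANS system, 24 h exposure; reporter mRNA by RT-PCR + CE fluorescence; increase over DMSO.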

[18] = target: human RAR-related Orphan Receptor gamma (RORg), RORC (gene 6097) (UniProt P51449); assay: ATG_RORg_TRANS: Attagene TRANS-FACTORIAL HepG2 Assay for human RAR-related Orphan Receptor gamma (RORg) (AID 2283011; active = hit-call score of the fitted dose curve at least 0.9, where 1 is the maximum;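 for AC50: potency for induction of reporter transcripts above DMSO so activators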)
human RAR-related Orphan Receptor gamma (RORg), RORC (gene 6097), sequence (P51449 whole entry, looked up, the tested form may be a part): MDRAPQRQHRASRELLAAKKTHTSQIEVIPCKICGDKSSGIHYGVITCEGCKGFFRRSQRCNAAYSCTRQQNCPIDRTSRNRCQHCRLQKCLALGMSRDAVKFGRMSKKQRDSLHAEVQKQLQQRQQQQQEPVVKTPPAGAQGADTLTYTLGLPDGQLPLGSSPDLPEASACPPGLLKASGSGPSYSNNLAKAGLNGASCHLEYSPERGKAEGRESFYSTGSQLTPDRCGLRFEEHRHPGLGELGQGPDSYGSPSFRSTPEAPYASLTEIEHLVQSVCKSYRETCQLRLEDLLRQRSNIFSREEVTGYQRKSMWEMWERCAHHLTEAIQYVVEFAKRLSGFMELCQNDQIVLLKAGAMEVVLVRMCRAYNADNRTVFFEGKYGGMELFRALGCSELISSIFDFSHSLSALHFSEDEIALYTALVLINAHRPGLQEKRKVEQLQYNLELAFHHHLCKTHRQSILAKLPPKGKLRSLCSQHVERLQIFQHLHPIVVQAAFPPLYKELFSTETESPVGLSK
Procedure, shortened: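 HepG2 cells transiently transfected with GAL4-UAS reporter units and chimeric RORg-Gal4 construct; after 24 h chemical exposure, reporter mRNA measured by RT-PCR with fluorescent capillary electrophoresis, gain of signal fitted against DMSO.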

[19] = target: Retinoic acid receptor RXR-alpha (Homo sapiens) (UniProt P19793); assay: ATG_RXRa_TRANS: Attagene TRANS-FACTORIAL HepG2 Assay for human Retinoid X Receptor alpha (RXRa) (AID 2283012; active = hit-call score of the fitted dose curve at least 0.9, where 1 is the maximum)
Retinoic acid receptor RXR-alpha (Homo sapiens), sequence (P19793 whole entry, looked up, the tested form may be a part): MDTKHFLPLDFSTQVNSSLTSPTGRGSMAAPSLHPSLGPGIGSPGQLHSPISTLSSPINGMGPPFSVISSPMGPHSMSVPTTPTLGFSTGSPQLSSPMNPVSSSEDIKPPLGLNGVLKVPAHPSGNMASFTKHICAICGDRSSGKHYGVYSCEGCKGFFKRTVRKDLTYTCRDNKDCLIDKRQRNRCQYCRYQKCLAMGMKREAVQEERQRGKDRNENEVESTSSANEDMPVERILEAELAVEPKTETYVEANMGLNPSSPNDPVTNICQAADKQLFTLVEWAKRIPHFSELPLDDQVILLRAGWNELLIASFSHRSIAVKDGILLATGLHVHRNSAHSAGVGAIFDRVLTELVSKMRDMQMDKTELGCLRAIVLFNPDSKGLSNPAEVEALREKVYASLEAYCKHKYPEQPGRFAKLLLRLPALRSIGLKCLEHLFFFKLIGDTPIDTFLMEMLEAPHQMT
Procedure, shortened: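 Cells (HepG2) carried transiently transfected GAL4-responsive reporter units. Following a 24 h chemical incubation, reporter mRNA induction was read via RT-PCR fragment analysis; DMSO served as negative control and baseline.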

[20] = target: human Retinoid X Receptor beta (RXRb), RXRB (gene 6257) (UniProt P28702); assay: ATG_RXRb_TRANS: Attagene TRANS-FACTORIAL HepG2 Assay for human Retinoid X Receptor beta (RXRb) (AID 2283013; active = hit-call score of the fitted dose curve at least 0.9, where 1 is the maximum)
Procedure, shortened: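 Multiplexed TRANS reporter assay in HepG2; 24 h dosing; reporter mRNA by RT-PCR/CE fluorescence; gain-of-signal relative to DMSO.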

Measured: AC50

E-selectin (Homo sapiens), sequence (P16581 whole entry, looked up): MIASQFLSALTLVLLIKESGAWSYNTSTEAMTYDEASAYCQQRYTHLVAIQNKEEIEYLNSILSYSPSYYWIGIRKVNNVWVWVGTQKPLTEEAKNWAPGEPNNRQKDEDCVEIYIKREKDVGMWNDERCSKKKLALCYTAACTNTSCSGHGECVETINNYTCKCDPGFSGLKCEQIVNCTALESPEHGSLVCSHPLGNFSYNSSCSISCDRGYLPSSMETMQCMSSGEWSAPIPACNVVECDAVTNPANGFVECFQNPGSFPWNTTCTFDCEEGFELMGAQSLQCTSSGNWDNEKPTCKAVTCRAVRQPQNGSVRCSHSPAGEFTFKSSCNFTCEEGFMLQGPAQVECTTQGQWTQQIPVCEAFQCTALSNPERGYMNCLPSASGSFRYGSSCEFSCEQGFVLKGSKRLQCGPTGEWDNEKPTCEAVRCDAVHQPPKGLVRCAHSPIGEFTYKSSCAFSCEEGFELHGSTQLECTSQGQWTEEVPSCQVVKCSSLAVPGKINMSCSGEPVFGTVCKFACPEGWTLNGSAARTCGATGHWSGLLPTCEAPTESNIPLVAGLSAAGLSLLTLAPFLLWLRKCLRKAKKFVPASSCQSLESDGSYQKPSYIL

O=C=Nc1cccc2c(N=C=O)cccc12
active: [7] 628 nM | [12] 502 nM
not listed: [14] | [15] | [16] | [17] | [18] | [19] | [20]
inactive: all other assays above

O=S(=O)(O)CCC(F)(F)C(F)(F)C(F)(F)C(F)(F)F
inactive: [1] | [2] | [3] | [14] | [5] | [7] | [10] | [11] | [15] | [12] | [13]

CCCCCCCC/C=C\CCCCCCCC(=O)N(C)CC(=O)O
inactive: [2] | [4] | [14] | [7] | [17] | [18] | [19] | [9]
active: [16] 2.02 µM | [6] 5.36 µM

OCC(F)(F)C(F)(F)C(F)(F)C(F)(F)C(F)(F)C(F)(F)CO
inactive: [1] | [16] | [3] | [5] | [6] | [7] | [19] | [10] | [11] | [12] | [13]
active: [5] 15.6 µM

COC(F)(C(F)F)C(F)(F)F (stereo not drawn)
not listed: [4] | [9] | [15] | [16] | [17] | [19] | [20]
inactive: all other assays above

Nc1cc([N+](=O)[O-])cc(Cl)c1O
inactive: [1] | [16] | [3] | [5] | [7] | [18] | [19] | [10] | [11] | [12] | [13]

CCN=C1C=CC(=C(c2ccc(N(CC)CC)cc2)c2ccc(N(CC)CC)cc2)c2ccccc21
inactive: [7]
active: [1] 1.74 µM | [3] 3.69 µM and 3.76 µM | [5] 888 nM and 871 nM | [10] 3.62 µM and 2.78 µM | [11] 1.99 µM and 1.72 µM | [12] 1.03 µM and 1.16 µM | [13] 1.95 µM and 1.7 µM

FC(F)(F)C(F)(F)C(F)(F)CC1CO1 (stereo not drawn)
inactive: [1] | [16] | [3] | [5] | [7] | [18] | [9] | [10] | [11] | [12] | [13]

CC(O)C#CC(C)O (stereo not drawn)
inactive: [16] | [2] | [4] | [14] | [7] | [17] | [20]
active: [6] 41.1 µM | [18] 136 µM

CC1=CCC(=O)O1
inactive: [16] | [2] | [4] | [14] | [6]
